These results are taken from PubChem BioAssay (NCI).

Each structure is given as a SMILES string. “And” between values parts separate entries of the source, which are not always exact repeats. Identical values can stand only once. About 83,000 compounds went through this panel and 20% of them were active in at least one assay; those are over-represented in the sample as a whole.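 In brief: 96-well plates, 48 h treatment, single concentration, percent growth endpoint.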 The source made the active and inactive calls. How the source made its calls: active means growth percent below 10; inactive means the rest.

The test concerns MDA-MB-468 breast. Nature of the test: NCI-60 one-dose screen, 48 h (100 = growth as untreated, 0 = no growth, -100 = all killed). To be noted: 10 µM unless noted.
As for `CN1CCN(CC(=O)Nc2nc3c(s2)Nc2cc(Cl)c(Cl)cc2NC3=O)CC1`, the growth is 114% (inactive). On to `Clc1ccc2c(c1)C(c1c[nH]c3ccccc13)(c1c[nH]c3ccccc13)CCO2`, for which the growth was 86.5% (inactive). Then `O=C(Nc1cc(F)cc2cccnc12)c1cnc(N2CCNCC2)cn1`, with -5.12% (active); and `Cc1c(N(C)CS(=O)(=O)O)c(=O)n(-c2ccccc2)n1C`, with 106% (inactive).

`Cc1cc(C)cc(Nc2ccc([N+](=O)[O-])c(NCCN3CCOCC3)n2)c1`: the growth is 20.8% (inactive). As to `CC/C(=C(\c1ccccc1)c1ccc(OCCNC)cc1)c1ccccc1`, the growth was -97.7% (active). Then `O=C1/C(=C\c2cccn2Cc2ccccc2)c2ccccc2N1c1c(Cl)cccc1Cl`, with -77.5% (active). Take `COc1cc(NCCCCCCCNC(C)C)c2nccc(C)c2c1`: the growth was 9.01% (active) and 13.7% (inactive).

For `CSc1n(Cc2ccc3ccccc3c2)c(C)c[n+]1Cc1ccc2ccccc2c1`, the growth was -47.5% (active). The figure for `COC(=O)[C@@H](CCCCNC(=O)[C@]12CCC(C)(C)C[C@@H]1C1=CC[C@@H]3[C@@]4(C)C/C(=C/c5ccco5)C(=O)C(C)(C)[C@@H]4CC[C@@]3(C)[C@]1(C)CC2)NC(=O)[C@]12CCC(C)(C)C[C@@H]1C1=CC[C@@H]3[C@@]4(C)C/C(=C/c5ccco5)C(=O)C(C)(C)[C@@H]4CC[C@@]3(C)[C@]1(C)CC2` is 109% (inactive). Then `Nc1c(C(=O)O)[nH]c(=O)[nH]c1=O`, with 103% (inactive); and `O=C1C2C(c3cccs3)C=C(c3ccc(Cl)cc3)N2C(=S)N1c1ccccc1` (stereo not given), with 79.7% (inactive); and `COc1ccc2nc(-c3ccc(Cl)cc3)cc(C(=O)N3N=C(c4ccc(N)cc4)CC3c3ccccc3)c2c1` (stereo not given), with 30.9% (inactive). `COc1ccc(NC(=O)c2sc3nc(C)c(C(=O)/C=C/c4cccc(OC)c4)cc3c2N)cc1`: the growth is 27.9% (inactive).

In the case of `COc1ccc2c(ccn2C(=O)N2c3ccccc3Sc3ccccc32)c1`, the growth is 21.8% (inactive). Turning to `O=C(CI)NC1Oc2ccccc2-c2oc(=O)c(-c3ccccc3)cc21` (stereo not given), the growth is -42.3% (active).

Regarding `CCOC(=O)c1sc(-c2ccc(OS(=O)(=O)c3ccc(Br)s3)c(C=O)c2)nc1C`, the growth is 18.1% (inactive). Then `COc1cc(OC)c2cc(C(=O)c3ccc(C#N)cc3)c(=O)oc2c1`, with 94.1% (inactive); and `CS(=O)(=O)Nc1cc(-c2ccc3ncc(C#N)c(Nc4ccc(F)c(Cl)c4)c3c2)cnc1Cl`, with -48.7% (active); and `CCN1CCN(C(=O)[C@]23CC[C@@H](C)[C@H](C)[C@@H]2C2=CC[C@@H]4[C@@]5(C)C/C(=C/c6ccncc6)C(=O)C(C)(C)[C@@H]5CC[C@@]4(C)[C@]2(C)CC3)CC1`, with -1.64% (active).

For the molecule `CCC1=C(c2ccc(OC)cc2)C(C)Oc2cc(OC(C)=O)ccc21` (stereo not given), the growth was -14.1% (active). Then `C=CC(=O)Nc1cc2c(Nc3ccc(F)c(Cl)c3)ncnc2cc1C#CC(C)(C)N1CCN(C)CC1`, with -61.1% (active); and `COc1cc2[nH]c(C(=O)c3cc(OC)c(OC)c(OC)c3)c(N)c2cc1C#CC1CC1`, with 23.4% (inactive).

Regarding `c1ccc(Nc2cc(-c3cccnc3)[nH]n2)cc1`, the growth was 106% (inactive). In the case of `COc1cc(-c2nn(-c3cccc(NC(=O)CN4CCOCC4)c3)cc2-c2cccnc2)ccc1Cl`, the growth was 74.9% (inactive). Then `C#CCC1(c2ccc(F)c(F)c2)NS(=O)(=O)c2ccccc21` (stereo not given), with 95.2% (inactive).

In the case of `COc1ccc(CNc2c3ccccc3nc3ccccc23)cc1`, the growth is 27.1% (inactive).

With `O=C(CCCN1C(=O)/C(=C/c2ccccc2F)SC1=S)N1CCOCC1`, the growth was 55.7% (inactive). Then `NS(=O)(=O)c1ccc(-n2nc(-c3ccc(Cl)cc3)c3ccccc3c2=O)cc1`, with 104% (inactive); and `CC1(C)CC(=O)C2=C(C1)OC(C(=O)c1ccccc1)C2c1cccc(Oc2ccccc2)c1` (stereo not given), with 33% (inactive); and `CC(C)CCSc1nc(Nc2ccccc2)c(C#N)c(-c2ccccc2)n1`, with 43.4% (inactive).

Regarding `Cc1ccc(C2CC3c4ccccc4C2C2CCCCN32)cc1` (stereo not given), the growth is -0.132% (active). Consider `COc1cnc2c(c1)C(=O)c1c-2n(CCCN2CCNCC2)c(=O)c2cc([N+](=O)[O-])ccc12`, for which the growth is -74.8% (active). Turning to `NC(C(=O)O)C(O)c1ccco1` (stereo not given), the growth was 102% (inactive).

For the molecule `CCCCCCCC/C=C/CCCCCCCC1=NC(C)(C)CN1c1ccccc1`, the growth was 85.7% (inactive). Then `CN(C)c1ccc(Nc2c3ccccc3nc3cc(NC(=O)CCN4CCCC4)ccc23)cc1`, with -74.9% (active); and `CCOc1cc(/C=N\NC(=O)N/N=C/c2ccc(O)c(OCC)c2)ccc1O`, with 3.75% (active); and `CC(C)(C)N1CCC1C(N)=O` (stereo not given), with 108% (inactive).

As for `Cc1c(O)ccc(SC#N)c1C`, the growth was 112% (inactive). The figure for `Cn1c(=O)[nH]c2ccccc2c1=O` is 107% (inactive).
